In PubChem BioAssay AID1259421 (Broad Institute, 2018):
Where “and” joins values, the source holds several entries; their conditions need not be identical. Equal values may be shown once. Among all 6,400 compounds or so, about 610 (9.5%) were called active. Rule as the data show it: active = activity change below about -70%; inconclusive = no clear call, values can overlap the other calls; inactive = above that. The list comes from a sample in which actives are over-represented; it also holds similar structures and randomly drawn compounds. The source holds several records for some structures; these can differ, active in one and inactive in another.

Assay: T. gondii ME49Luc in HeLa cells, luciferase assay, 72 h, no IFN-y (AID 1259421)
Details: stronger effect = lower value, concentration not given here

Question: Which activity change, negative = inhibition does the source give for CO[C@@H]1COCC[C@@H]1N[C@@H]1CC[C@@](C(=O)N2CCc3ncc(C(F)(F)F)cc3C2)(C(C)C)C1 here?
Answer: 3.98% (inactive)

Question: With CC(C)CCOC(=O)c1ccc(N(C)C)cc1 as the molecule, how does the activity change, negative = inhibition read?
Answer: 67.6% (inactive)

Question: For CN(C)CCN1C(=O)c2cccc3cc(NC(N)=O)cc(c23)C1=O, which activity change, negative = inhibition is on record?
Answer: 5.35% (inactive)

Question: With COc1ccc(-c2cc(=O)c3c(O)cc(OC)c(OC)c3o2)c(OC)c1 as the molecule, how does the activity change, negative = inhibition read?
Answer: 12.5% (inactive)

Question: With CCOC(=O)C1=CC2(CC)CCCN3CCc4c(n1c1ccccc41)C32 (configuration not stated) as the molecule, how does the activity change, negative = inhibition read?
Answer: 23.3% (inactive)

Question: Which activity change, negative = inhibition does the source give for CN[C@H](CNC(=O)N1CCC[C@@H]([C@@H](OCCNC(=O)OC)c2cccc(Cl)c2)C1)C[C@H]1CCCOC1 here?
Answer: 7.28% (inactive)

Question: With Cc1[nH]nc2ccc(-c3cncc(OC[C@@H](N)Cc4ccccc4)c3)cc12 as the molecule, how does the activity change, negative = inhibition read?
Answer: -82.2% (active)

Question: With CC(=O)O/N=C1/C(=O)N(Cc2cc(Cl)ccc2Cl)c2ccc(Cl)cc21 as the molecule, how does the activity change, negative = inhibition read?
Answer: -78.1% (active)

Question: With CCNC(=O)/C=C/c1cccc(Br)c1 as the molecule, how does the activity change, negative = inhibition read?
Answer: 53.2% (inactive)

Question: With COC(=O)[C@@]1(C)CCC[C@]2(C)c3ccc(O)c(C(C)C)c3CCC12 (some centres not stated) as the molecule, how does the activity change, negative = inhibition read?
Answer: -72.7% (active)

Question: With COc1ccc2oc(-c3ccccc3OC)cc(=O)c2c1 as the molecule, how does the activity change, negative = inhibition read?
Answer: 44.1% (inactive)

Question: With COc1ccc2cc1Oc1ccc(cc1)C[C@H]1c3cc(c(OC)cc3CCN1C)Oc1c(OC)c(OC)cc3c1[C@H](C2)N(C)CC3 as the molecule, how does the activity change, negative = inhibition read?
Answer: -77.3% (active) and 18.9% (inactive)

Question: Which activity change, negative = inhibition does the source give for O=C(NCCCN1CCC2(CC1)OCc1ccccc12)[C@H]1CCCN1Cc1ccccc1 here?
Answer: 18.8% (inactive)

Question: For C[C@@H]([C@@H](O)c1ccc(O)cc1)N1CCC(O)(c2ccccc2)CC1, which activity change, negative = inhibition is on record?
Answer: 0.328% (inactive) and 9.44% (inactive)

Question: For COc1cnc(-n2cnc(C)n2)c2[nH]cc(C(=O)C(=O)N3CCN(C(=O)c4ccccc4)CC3)c12, which activity change, negative = inhibition is on record?
Answer: 22.1% (inactive)

Question: With CCCCCCCCCCCCCCCCCCc1ccc(C(=O)/C=C/C(=O)O)cc1 as the molecule, how does the activity change, negative = inhibition read?
Answer: 11.8% (inactive)

Question: For CC(C)C[C@@H](NC(=O)OCC1c2ccccc2-c2ccccc21)C(=O)O, which activity change, negative = inhibition is on record?
Answer: 145% (inactive) and 359% (inactive)

Question: For C=C[C@@H]1C[C@]1(NC(=O)[C@@H]1C[C@@H]2CN1C(=O)[C@H](C(C)(C)C)NC(=O)O[C@@H]1C[C@H]1CCCCCc1nc3ccc(OC)cc3nc1O2)C(=O)NS(=O)(=O)C1CC1, which activity change, negative = inhibition is on record?
Answer: 0.122% (inactive)

Question: With CCNC(=O)[C@@H]1CCCN1C(=O)[C@H](CCCN=C(N)N)NC(=O)[C@H](CC(C)C)NC(=O)[C@@H](COC(C)(C)C)NC(=O)[C@H](Cc1ccc(O)cc1)NC(=O)[C@H](CO)NC(=O)[C@H](Cc1c[nH]c2ccccc12)NC(=O)[C@H](Cc1cnc[nH]1)NC(=O)C1CCC(=O)N1 (some centres not stated) as the molecule, how does the activity change, negative = inhibition read?
Answer: 9.62% (inactive)

Question: With Nc1ccccc1NC(=O)c1ccc(CNc2nccc(-c3cccnc3)n2)cc1 as the molecule, how does the activity change, negative = inhibition read?
Answer: -79.8% (active) and -89.7% (active)

Question: With O=C(O)CCC/C=C\C[C@@H]1[C@@H](/C=C/[C@@H](O)COc2cccc(Cl)c2)[C@H](O)C[C@@H]1O as the molecule, how does the activity change, negative = inhibition read?
Answer: 11.1% (inactive) and 5.18% (inactive) and 11% (inactive)

Question: For OC[C@@H](O)C(O)[C@@H](O)CO (some centres not stated), which activity change, negative = inhibition is on record?
Answer: 8.06% (inactive)

Question: For Cn1cnc2cc3c(Nc4cccc(Br)c4)ncnc3cc21, which activity change, negative = inhibition is on record?
Answer: -18.1% (inactive)

Question: With CCCCCCCCCCCC[N+](C)(C)CCOc1ccccc1 as the molecule, how does the activity change, negative = inhibition read?
Answer: 14.1% (inactive)

Question: With Cc1ncc(NC(=O)c2ccc(CN3CCN(C)CC3)c(C(F)(F)F)c2)cc1Nc1nccc(-c2cccnc2)n1 as the molecule, how does the activity change, negative = inhibition read?
Answer: -77.9% (active)

Question: With N=C(CC(O)COc1ccccc1-c1ccccc1)N1CCCCC1 (configuration not stated) as the molecule, how does the activity change, negative = inhibition read?
Answer: 10.7% (inactive)

Question: For COC1=CC(=O)C(=O)C/C1=C\C=C\c1ccccc1, which activity change, negative = inhibition is on record?
Answer: -4.53% (inactive)

Question: For N#C/C(=C(/N)Sc1ccc(N)cc1)c1ccccc1C(F)(F)F, which activity change, negative = inhibition is on record?
Answer: 7.26% (inactive)

Question: Which activity change, negative = inhibition does the source give for Cc1c(C(=O)Nc2ccc(N3CCC(N4CCOCC4)CC3)c(C#N)c2)cnn1-c1ccc(Cl)cc1 here?
Answer: -92.1% (active)

Question: For Nc1nc2c(sc(=O)n2[C@@H]2O[C@H](CO)[C@@H](O)[C@H]2O)c(=O)[nH]1, which activity change, negative = inhibition is on record?
Answer: -8.34% (inactive)

Question: For Cn1c(COc2ccc(CC3SC(=O)NC3=O)cc2)nc2ccccc2c1=O (configuration not stated), which activity change, negative = inhibition is on record?
Answer: -40.6% (inactive)

Question: With N[C@@H](CCC(=O)N[C@@H](CS[NH2+][O-])C(=O)NCC(=O)O)C(=O)O as the molecule, how does the activity change, negative = inhibition read?
Answer: 15.6% (inactive)

Question: For CC(=O)O.CC(=O)O.[Cl][Pt+2][Cl].[NH-]C1CCCCC1.[NH2-], which activity change, negative = inhibition is on record?
Answer: 1.41% (inactive)

Question: With COc1cc2ncc(-c3ccccc3)nc2cc1OC as the molecule, how does the activity change, negative = inhibition read?
Answer: -82.6% (active)

Question: With C1CCN2C[C@@H]3C[C@H](CN4CCCC[C@@H]34)[C@H]2C1 as the molecule, how does the activity change, negative = inhibition read?
Answer: 13.5% (inactive)

Question: Which activity change, negative = inhibition does the source give for Cc1ccc(S(=O)(=O)Nc2nc3ccccc3nc2Nc2ccc3nsnc3c2)cc1 here?
Answer: 1.14% (inactive)

Question: For [O-][NH2+]c1ccc(O)c2ncccc12, which activity change, negative = inhibition is on record?
Answer: -71.9% (active) and -84.8% (active)

Question: With C=CC(=O)N1CCCCC1 as the molecule, how does the activity change, negative = inhibition read?
Answer: 4.09% (inactive)

Question: Which activity change, negative = inhibition does the source give for COc1ccc(C[C@H](N)C(=O)N[C@@H]2[C@@H](CO)OC(n3cnc4c(N(C)C)ncnc43)[C@@H]2O)cc1 (some centres not stated) here?
Answer: -80.4% (active) and -91% (active)

Question: For CC(=O)c1ccc(NS(C)(=O)=O)c(Oc2ccc(F)cc2F)c1, which activity change, negative = inhibition is on record?
Answer: 22.3% (inactive)

Question: With CC(CSC(=O)c1ccccc1)C(=O)N1C[C@@H](Sc2ccccc2)C[C@H]1C(=O)O (some centres not stated) as the molecule, how does the activity change, negative = inhibition read?
Answer: 5.4% (inactive)

Question: With CC(=O)OCC(=O)[C@@]1(O)[C@@H](C)CC2C3CCC4=CC(=O)C=C[C@]4(C)[C@@]3(F)[C@@H](O)C[C@@]21C (some centres not stated) as the molecule, how does the activity change, negative = inhibition read?
Answer: -12.5% (inactive)

Question: With CC(C)N1c2ccccc2C(c2ccc(F)cc2)C1/C=C/C(O)CC(O)CC(=O)O (configuration not stated) as the molecule, how does the activity change, negative = inhibition read?
Answer: -15.2% (inactive)

Question: For O=C(CCCS)NC1CCN(C(=O)COc2ccc(Cl)cc2Cl)CC1, which activity change, negative = inhibition is on record?
Answer: -3% (inactive)

Question: For N[C@H](C(=O)O)[C@H](O)c1ccc(O)c(O)c1, which activity change, negative = inhibition is on record?
Answer: -6.51% (inactive)

Question: With C[N+]1(C)[C@@H]2CC(OC(=O)C(O)(c3cccs3)c3cccs3)C[C@H]1[C@@H]1O[C@@H]12 (some centres not stated) as the molecule, how does the activity change, negative = inhibition read?
Answer: 13.9% (inactive)

Question: For C=C(C)[C@@H]1CC[C@]2(C(=O)O)CC[C@]3(C)[C@H](CC[C@@H]4[C@@]5(C)CC[C@H](OC(=O)CC(C)(C)C(=O)O)C(C)(C)[C@@H]5CC[C@]43C)[C@@H]12, which activity change, negative = inhibition is on record?
Answer: -18.2% (inactive)

Question: With CC(=O)NC(C(=O)O)C(C)(C)S[NH2+][O-] (configuration not stated) as the molecule, how does the activity change, negative = inhibition read?
Answer: 16% (inactive)

Question: With C=CC(C)(C)c1cc(/C=C/C(=O)c2ccc(O)cc2)c(OC)cc1O as the molecule, how does the activity change, negative = inhibition read?
Answer: 187% (inactive)

Question: For N#Cc1cc(-c2n[nH]c(-c3ccncc3)n2)ccn1, which activity change, negative = inhibition is on record?
Answer: 17.6% (inactive)

Question: For O=C(Nc1cc2cc[nH]c2cn1)c1ccccc1, which activity change, negative = inhibition is on record?
Answer: -32.1% (inactive)

Question: For Cc1cc(Nc2ccc(NC(=O)c3ccc(Nc4ccnc5ccccc45)cc3)cc2)nc(N)n1, which activity change, negative = inhibition is on record?
Answer: -89.9% (active)
